What was measured:
Assay in all cases: log2 ratio of Biotin-Ahx-Ub-VS probe labelling (fragment/DMSO); higher = less target engagement (more negative = stronger competition), active = hit call of the paper (q ≤ 0.05, log2 ratio ≤ -1)
Settings in all cases: compound concentration: 200 uM; treatment time: 3 h
ALG13 = target: T1, ALG13 (UniProt Q9NP73)
T1 sequence (whole entry): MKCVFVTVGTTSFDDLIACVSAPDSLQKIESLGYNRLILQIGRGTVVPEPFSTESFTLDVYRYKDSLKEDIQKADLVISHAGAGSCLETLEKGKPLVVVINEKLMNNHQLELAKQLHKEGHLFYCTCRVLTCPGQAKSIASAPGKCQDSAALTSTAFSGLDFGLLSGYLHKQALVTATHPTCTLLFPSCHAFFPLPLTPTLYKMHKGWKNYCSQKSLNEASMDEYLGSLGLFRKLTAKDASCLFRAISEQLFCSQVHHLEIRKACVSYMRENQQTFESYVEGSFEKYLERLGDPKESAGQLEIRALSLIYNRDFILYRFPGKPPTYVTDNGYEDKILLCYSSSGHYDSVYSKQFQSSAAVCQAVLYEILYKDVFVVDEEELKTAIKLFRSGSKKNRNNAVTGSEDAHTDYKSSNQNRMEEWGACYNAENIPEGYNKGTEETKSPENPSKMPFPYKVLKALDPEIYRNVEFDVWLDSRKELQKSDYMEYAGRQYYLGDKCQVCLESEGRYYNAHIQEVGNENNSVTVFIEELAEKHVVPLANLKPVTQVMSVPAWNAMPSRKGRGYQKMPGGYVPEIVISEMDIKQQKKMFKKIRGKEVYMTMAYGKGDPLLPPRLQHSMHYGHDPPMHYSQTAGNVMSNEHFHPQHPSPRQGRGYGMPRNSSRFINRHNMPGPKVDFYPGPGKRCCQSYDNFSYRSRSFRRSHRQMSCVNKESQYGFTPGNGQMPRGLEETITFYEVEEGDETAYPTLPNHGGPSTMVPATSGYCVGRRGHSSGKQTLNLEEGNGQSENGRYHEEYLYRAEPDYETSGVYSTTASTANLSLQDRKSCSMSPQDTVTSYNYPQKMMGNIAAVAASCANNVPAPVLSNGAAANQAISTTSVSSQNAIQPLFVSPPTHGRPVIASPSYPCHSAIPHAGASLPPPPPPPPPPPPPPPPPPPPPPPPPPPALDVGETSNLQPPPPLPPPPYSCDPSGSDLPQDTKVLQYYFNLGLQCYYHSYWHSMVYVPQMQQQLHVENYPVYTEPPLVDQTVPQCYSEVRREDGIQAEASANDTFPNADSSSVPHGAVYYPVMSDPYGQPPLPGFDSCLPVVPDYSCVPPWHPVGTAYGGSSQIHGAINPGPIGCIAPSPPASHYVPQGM
In short: (§1)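 Triplicate samples of HEK293T lysate, 495 µg each, received fragment at 200 µM or vehicle for 3 h, followed by Biotin-Ahx-Ub-VS (0.5 µM final) for 1 h. After NeutrAvidin enrichment of labelled DUBs and LysC/trypsin digestion, peptides were run by diaPASEF LC-MS/MS. The values are average log2 fragment/vehicle ratios from global-median-normalised Spectronaut label-free quantities, tested by unpaired t-test on proteins having ≥2 unique peptides.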

ATXN3 = ATXN3 (UniProt P54252)
In short: as §1

BAP1 = target: T2, BAP1 (UniProt Q92560)
T2 sequence (whole entry): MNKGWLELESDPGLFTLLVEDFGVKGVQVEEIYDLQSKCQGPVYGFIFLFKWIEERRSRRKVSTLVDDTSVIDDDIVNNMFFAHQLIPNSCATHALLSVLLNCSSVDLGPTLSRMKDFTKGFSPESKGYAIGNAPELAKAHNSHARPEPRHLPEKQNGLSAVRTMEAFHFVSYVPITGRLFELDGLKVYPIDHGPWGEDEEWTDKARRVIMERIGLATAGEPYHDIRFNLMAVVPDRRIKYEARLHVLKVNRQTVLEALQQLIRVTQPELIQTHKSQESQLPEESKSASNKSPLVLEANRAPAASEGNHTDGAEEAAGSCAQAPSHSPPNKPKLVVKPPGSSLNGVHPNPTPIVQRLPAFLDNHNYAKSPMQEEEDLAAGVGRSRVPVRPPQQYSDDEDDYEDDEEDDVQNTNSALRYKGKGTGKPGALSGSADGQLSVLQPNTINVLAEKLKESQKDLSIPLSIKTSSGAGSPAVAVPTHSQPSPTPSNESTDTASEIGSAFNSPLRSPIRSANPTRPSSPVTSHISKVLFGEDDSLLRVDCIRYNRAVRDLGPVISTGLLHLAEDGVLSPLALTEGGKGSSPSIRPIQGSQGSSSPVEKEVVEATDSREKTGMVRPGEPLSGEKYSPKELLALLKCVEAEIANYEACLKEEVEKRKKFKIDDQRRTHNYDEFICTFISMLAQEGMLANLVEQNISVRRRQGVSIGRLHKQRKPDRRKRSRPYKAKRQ
In short: as §1

EIF3F = EIF3F (UniProt O00303)
In short: as §1

EIF3H = EIF3H (UniProt O15372)
In short: as §1

FAM105A = target: T3, FAM105A (UniProt Q9NUU6)
T3 sequence (whole entry): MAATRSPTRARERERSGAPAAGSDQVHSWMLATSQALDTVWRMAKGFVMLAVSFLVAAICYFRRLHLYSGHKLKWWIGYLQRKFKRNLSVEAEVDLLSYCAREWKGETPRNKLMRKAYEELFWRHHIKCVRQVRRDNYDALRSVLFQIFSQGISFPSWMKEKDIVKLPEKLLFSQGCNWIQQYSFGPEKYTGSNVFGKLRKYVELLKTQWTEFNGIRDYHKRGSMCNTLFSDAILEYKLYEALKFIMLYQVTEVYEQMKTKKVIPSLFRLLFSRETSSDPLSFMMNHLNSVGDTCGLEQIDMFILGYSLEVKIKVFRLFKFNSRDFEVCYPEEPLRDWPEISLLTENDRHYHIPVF
In short: as §1

OTUB1 = OTUB1 (UniProt Q96FW1)
In short: as §1

OTUD4 = target: T4, OTUD4 (UniProt Q01804)
T4 sequence (whole entry): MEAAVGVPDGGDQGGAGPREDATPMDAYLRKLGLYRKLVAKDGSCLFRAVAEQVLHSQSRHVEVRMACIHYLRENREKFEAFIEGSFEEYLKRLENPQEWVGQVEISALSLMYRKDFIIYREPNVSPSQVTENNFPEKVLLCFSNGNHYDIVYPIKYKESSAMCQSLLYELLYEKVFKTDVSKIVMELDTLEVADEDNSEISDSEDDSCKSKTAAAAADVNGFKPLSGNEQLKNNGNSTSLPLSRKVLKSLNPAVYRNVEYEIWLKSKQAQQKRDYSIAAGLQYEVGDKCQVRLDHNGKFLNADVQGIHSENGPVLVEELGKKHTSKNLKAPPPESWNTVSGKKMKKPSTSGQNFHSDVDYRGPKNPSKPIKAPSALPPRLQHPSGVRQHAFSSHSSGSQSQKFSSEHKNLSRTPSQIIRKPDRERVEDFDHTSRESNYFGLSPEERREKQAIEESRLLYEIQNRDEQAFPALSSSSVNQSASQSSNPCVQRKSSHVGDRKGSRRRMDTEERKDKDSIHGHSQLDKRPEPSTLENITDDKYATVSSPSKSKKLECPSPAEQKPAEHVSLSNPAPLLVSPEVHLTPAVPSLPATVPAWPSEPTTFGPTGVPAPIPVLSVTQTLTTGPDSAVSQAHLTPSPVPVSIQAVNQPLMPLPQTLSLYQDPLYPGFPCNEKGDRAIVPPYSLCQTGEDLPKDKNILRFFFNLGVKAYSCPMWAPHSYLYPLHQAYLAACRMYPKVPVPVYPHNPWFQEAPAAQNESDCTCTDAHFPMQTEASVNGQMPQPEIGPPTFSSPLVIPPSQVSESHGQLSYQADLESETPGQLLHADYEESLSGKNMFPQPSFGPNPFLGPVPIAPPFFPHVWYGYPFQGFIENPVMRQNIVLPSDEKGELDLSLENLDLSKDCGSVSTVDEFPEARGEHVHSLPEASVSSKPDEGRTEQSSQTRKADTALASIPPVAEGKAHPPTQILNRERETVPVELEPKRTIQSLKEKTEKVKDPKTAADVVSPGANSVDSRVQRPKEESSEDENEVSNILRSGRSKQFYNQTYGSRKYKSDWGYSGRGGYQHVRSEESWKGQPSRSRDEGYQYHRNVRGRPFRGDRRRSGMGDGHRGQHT
In short: as §1

OTUD5 = target: T5, OTUD5 (UniProt Q96G74)
T5 sequence (whole entry): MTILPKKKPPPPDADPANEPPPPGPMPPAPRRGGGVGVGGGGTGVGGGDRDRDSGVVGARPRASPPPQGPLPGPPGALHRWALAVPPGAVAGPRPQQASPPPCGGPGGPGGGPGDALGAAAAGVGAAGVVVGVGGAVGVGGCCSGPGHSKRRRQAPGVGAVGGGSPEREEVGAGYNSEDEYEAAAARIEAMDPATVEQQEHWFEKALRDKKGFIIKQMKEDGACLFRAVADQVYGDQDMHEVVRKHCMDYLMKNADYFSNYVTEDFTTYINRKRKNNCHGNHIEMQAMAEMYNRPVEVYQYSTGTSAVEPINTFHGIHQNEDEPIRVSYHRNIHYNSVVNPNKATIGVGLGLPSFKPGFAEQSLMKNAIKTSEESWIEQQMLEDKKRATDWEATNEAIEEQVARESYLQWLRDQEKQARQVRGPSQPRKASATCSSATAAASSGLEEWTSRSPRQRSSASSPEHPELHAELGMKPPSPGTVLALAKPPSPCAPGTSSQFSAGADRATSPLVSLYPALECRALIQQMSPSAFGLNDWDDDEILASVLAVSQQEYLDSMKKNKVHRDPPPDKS
In short: as §1

Measured: log2 ratio of Biotin-Ahx-Ub-VS probe labelling

Chain of EIF3F (O00303 whole entry): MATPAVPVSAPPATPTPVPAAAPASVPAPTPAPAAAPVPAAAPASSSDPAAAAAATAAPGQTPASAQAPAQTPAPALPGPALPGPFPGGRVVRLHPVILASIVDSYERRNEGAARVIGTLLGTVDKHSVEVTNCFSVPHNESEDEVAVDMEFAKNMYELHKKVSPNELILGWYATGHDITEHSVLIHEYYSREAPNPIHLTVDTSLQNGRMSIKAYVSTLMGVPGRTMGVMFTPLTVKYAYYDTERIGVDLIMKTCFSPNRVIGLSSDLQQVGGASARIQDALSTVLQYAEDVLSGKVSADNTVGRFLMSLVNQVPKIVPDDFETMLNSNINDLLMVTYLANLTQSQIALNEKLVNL
Chain of OTUB1 (Q96FW1 whole entry): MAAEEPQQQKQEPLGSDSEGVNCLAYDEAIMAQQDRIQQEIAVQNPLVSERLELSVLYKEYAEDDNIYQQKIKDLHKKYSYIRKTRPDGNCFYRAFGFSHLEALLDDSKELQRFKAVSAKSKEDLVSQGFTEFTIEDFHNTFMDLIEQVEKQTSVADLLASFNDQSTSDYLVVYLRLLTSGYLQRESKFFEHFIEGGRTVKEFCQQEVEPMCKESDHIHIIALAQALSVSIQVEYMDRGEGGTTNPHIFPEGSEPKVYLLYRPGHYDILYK
Chain of EIF3H (O15372 whole entry): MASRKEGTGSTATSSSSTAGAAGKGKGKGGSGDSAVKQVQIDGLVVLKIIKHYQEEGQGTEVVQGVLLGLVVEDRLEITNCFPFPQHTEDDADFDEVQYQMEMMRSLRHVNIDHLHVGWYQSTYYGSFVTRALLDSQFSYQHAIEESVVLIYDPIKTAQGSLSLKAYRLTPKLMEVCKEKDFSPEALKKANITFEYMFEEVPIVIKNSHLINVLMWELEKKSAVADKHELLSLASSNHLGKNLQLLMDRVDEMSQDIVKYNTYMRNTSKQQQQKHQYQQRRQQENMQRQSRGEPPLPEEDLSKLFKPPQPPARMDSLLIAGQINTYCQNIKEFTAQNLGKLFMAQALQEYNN
Chain of ATXN3 (P54252 whole entry): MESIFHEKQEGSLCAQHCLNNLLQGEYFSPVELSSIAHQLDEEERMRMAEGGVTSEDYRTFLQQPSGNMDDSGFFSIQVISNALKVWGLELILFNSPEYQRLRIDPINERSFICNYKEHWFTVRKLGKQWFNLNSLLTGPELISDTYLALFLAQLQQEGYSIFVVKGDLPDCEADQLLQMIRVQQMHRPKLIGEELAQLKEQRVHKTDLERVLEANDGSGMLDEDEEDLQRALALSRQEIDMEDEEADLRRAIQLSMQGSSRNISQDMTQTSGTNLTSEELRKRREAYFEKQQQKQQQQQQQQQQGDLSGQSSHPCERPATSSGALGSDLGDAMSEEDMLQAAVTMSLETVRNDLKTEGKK

Cc1nnc(C(NC(=O)CCl)c2ccccc2)n1C (centres undefined)
inactive: ALG13 -0.558 | ATXN3 0.355 | BAP1 0.428 | EIF3F 0.534 | EIF3H 0.24 | FAM105A 0.549 | OTUB1 -0.00852 | OTUD4 0.483 | OTUD5 0.385
